Assay outcomes (PubChem)
SRC1 inh = inhibitors of human steroid receptor coactivator 1 (SRC1); actives 0.12% (n = 360,000); inhibition, % at 3.6 µM; HEK293 GAL4-SRC1 luciferase reporter, luminescence; AID 588354; Q15788;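 active means inhibition above the campaign mean plus 3 SD, with each screening campaign given its own cutoff, cut at about 60% in these data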;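 further: 0% = DMSO treated cells and 100% = gossypol at 36 µM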
NR2F2 inh = inhibitors of human COUP-TFII (NR2F2). HEK293T NGFI-A luciferase reporter, luminescence. inhibition, % at 8.6 µM. actives 0.7% (n = 370,000);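 active means inhibition above a per-plate cutoff, mean inhibition of test wells between control levels plus 3 SD, cut at about 38% in these data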;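 further: cells cotransfected with COUP-TFII expression vector driving the NGFI-A reporter; 0% = median of COUP-TF2 test wells and 100% = reporter-only cells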
SRC3 inh = inhibitors of human steroid receptor coactivator 3 (SRC3); HEK293 GAL4-SRC3 luciferase reporter, luminescence; actives 0.17% (n = 360,000); inhibition, % at 3.6 µM; AID 588352; Q9Y6Q9;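 active means inhibition above a per-campaign cutoff, the mean of all compounds plus 3 SD, cut at about 60% in these data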;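 further: 0% = DMSO-treated cells and 100% = gossypol-treated cells at 36 µM; higher means less SRC3-driven luciferase light from the GAL4 reporter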
NR5A2 inv ag = suppresses constitutive activity of human LRH-1; O00482; HEK293T StAR-luciferase reporter, LRH-1 transfected, 24 h; inhibition, % at 3.6 µM; actives 0.13% (n = 360,000);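 active means inhibition above the mean inhibition of all tested compounds plus 3 SD, cut at about 73% in these data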;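 further: 0% = DMSO wells and 100% = reporter-only cells lacking LRH-1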
GalR3 antag = human GalR3 antagonism; actives 0.44% (n = 360,000); O60755; inhibition, % at 3 µM; HEK293 GalR3-CNG cAMP membrane potential fluorescence; galR3 body fused to GalR1 C-terminus;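 active means inhibition above the screen-wide average plus 3 SD, cut at about 13% in these data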;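 further: forskolin and galanin both at EC90 stimulate the cells; cAMP rise reported by CNG channel membrane potential dye signal; 0% = forskolin plus galanin with DMSO and 100% = forskolin alone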
SRC2 inh = inhibits human steroid receptor coactivator 2; Q15596; HEK293 GAL4-SRC2 luciferase reporter, luminescence; inhibition, % at 9 µM; actives 0.17% (n = 370,000); AID 651957;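 active means inhibition above the mean inhibition of all tested compounds plus 3 SD, set per campaign, cut at about 52% in these data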;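 further: 0% = DMSO treated cells and 100% = cells given Gossypol at 36 µM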
GalR3 antag conf = confirmation of human galanin receptor 3 antagonists; AID 652245; inhibition, % at 3 µM; actives 59% (n = 1,600); shares compounds with GalR3 antag; HEK293 GalR3 CNG cAMP biosensor, membrane potential fluorescence; galR3 fused to GalR1 carboxy tail; challenged with forskolin and galanin at EC90;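 active means inhibition above the primary screen's cutoff, the mean inhibition of all screened compounds plus 3 SD, cut at about 13% in these data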;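 further: 0% = forskolin plus galanin and 100% = forskolin alone with DMSO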
CNG parental = acts as nonspecific agonist in parental HEK-CNG cells; shares compounds with GalR3 antag; HEK293-CNG parental cells, cAMP membrane potential fluorescence; normalised: DMSO wells 0%, forskolin wells 100%; activation, % at 3 µM; actives 10% (n = 1,600); AID 652268; in the data active means activation above about 1.3%
Gal4-VP16 ctr = counter-screen for COUP-TFII antagonists: inhibitors of VP16 | shares compounds with NR2F2 inh | inhibition, % at 8.5 µM | AID 687007 | actives 25% (n = 2,500) | HEK293 Gal4-VP16 luciferase reporter, luminescence; in the data active means inhibition above about 13%
NR2F2 inh conf = confirmation of human COUP-TFII (NR2F2) inhibitors; shares compounds with NR2F2 inh; HEK293 NGFI-A luciferase reporter, luminescence; inhibition, % at 8.5 µM; actives 45% (n = 2,500); AID 687008;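 active means mean inhibition over three repeats above a set limit taken from the earlier primary screen, cut at about 38% in these data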;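 further: 100% = cells given the luciferase reporter alone without the COUP-TF2 vector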
* = called active by the depositor. Compounds with a hit are over-represented: about 1.1% of the library has one in this group of screens.

What do the screens show for `Cc1ccc(-c2cc(C(=O)NN=Cc3cccc4ccccc34)[nH]n2)cc1C`?
NR2F2 inh: -13; SRC2 inh: -1

What do the screens show for `Cc1ccc(-n2c(SCC(=O)N3CC(=O)Nc4ccccc43)nc3ccccc3c2=O)cc1C`?
SRC1 inh: 2; NR2F2 inh: -2; SRC3 inh: -3; NR5A2 inv ag: -8; GalR3 antag: -3; SRC2 inh: -6

What do the screens show for `Cn1nccc1C(=O)Nn1cnnc1`?
SRC1 inh: -30; NR2F2 inh: -5; SRC3 inh: 7; NR5A2 inv ag: 6; SRC2 inh: -33; GalR3 antag conf: 6; CNG parental: 0

How did N#CCSc1n[nH]c2nc3c(c(=O)n12)C1(CCCC1)Cc1ccccc1-3 do in these assays?
SRC1 inh: -15; NR2F2 inh: -35; SRC3 inh: 1; NR5A2 inv ag: -25; SRC2 inh: 7; GalR3 antag conf: -4; CNG parental: 0

What do the screens show for `COc1cc([C@@H]2C[C@H]3CN(c4ccccc4)C(=O)[C@]34CCCN24)cc(OC)c1OC`?
SRC1 inh: 24; NR2F2 inh: 1; SRC3 inh: 16; NR5A2 inv ag: 21; GalR3 antag: 4; SRC2 inh: -12

What do the screens show for `Cc1ccccc1Cn1cc(COC(=O)NCC(C)C)nn1`?
NR2F2 inh: 2; SRC2 inh: 12

Results for Cc1nn(-c2ccc(NC(=O)c3ccncc3)cc2)c(C)c1Cl ?
SRC1 inh: 23; NR2F2 inh: 67*; SRC3 inh: -10; NR5A2 inv ag: 29; GalR3 antag: 75*; SRC2 inh: 8; GalR3 antag conf: 109*; CNG parental: 0; Gal4-VP16 ctr: -6; NR2F2 inh conf: 58*

How did O=C(COc1ccc(Cl)cc1)Nc1ccc(CN2CCOCC2)cc1 do in these assays?
SRC1 inh: -24; NR2F2 inh: 0; SRC3 inh: 22; NR5A2 inv ag: 6; GalR3 antag: -5; SRC2 inh: -10

Results for O=C(CSC1=NCCS1)Nc1ccnc2ccccc12 ?
SRC1 inh: 26; NR2F2 inh: 41*; SRC3 inh: 47; NR5A2 inv ag: 17; GalR3 antag: 99*; SRC2 inh: 31; GalR3 antag conf: 109*; CNG parental: 0; Gal4-VP16 ctr: 6; NR2F2 inh conf: 51*

How did CC(C)(C)OC(=O)N1CCC[C@@H]1C(=O)N1CCC[C@H]1C(=O)NCc1ccccc1 do in these assays?
NR2F2 inh: -5; GalR3 antag: 4; SRC2 inh: -17

How did O=C1/C(=C\c2ccccc2)SC(=S)N1CCC(=O)N1CCCCC1CCO (stereo not drawn) do in these assays?
SRC1 inh: -5; NR2F2 inh: 21; SRC3 inh: 9; NR5A2 inv ag: 7; GalR3 antag: -7; SRC2 inh: 5

Results for O=C(c1ccc(CNS(=O)(=O)c2ccccc2)cc1)N1CCN(Cc2ccccc2)CC1 ?
SRC1 inh: 19; NR2F2 inh: 58*; SRC3 inh: 19; NR5A2 inv ag: 38; GalR3 antag: 21*; SRC2 inh: 27; GalR3 antag conf: 10; CNG parental: 0; Gal4-VP16 ctr: -4; NR2F2 inh conf: 16

What do the screens show for `CCCOC(=O)c1ccc(OCC(O)Cn2c(C)nc3ccccc32)cc1` (stereo not drawn)?
SRC1 inh: 16; NR2F2 inh: 39*; SRC3 inh: 10; NR5A2 inv ag: 23; GalR3 antag: 105*; SRC2 inh: 22; GalR3 antag conf: 123*; CNG parental: 0; Gal4-VP16 ctr: -43; NR2F2 inh conf: 30

Results for COc1cccc(S(=O)(=O)NCc2ccc(C(=O)Nc3ccc(Cl)c(Cl)c3)cc2)c1 ?
SRC1 inh: 9; NR2F2 inh: 64*; SRC3 inh: -11; NR5A2 inv ag: 13; GalR3 antag: 17*; SRC2 inh: -7; GalR3 antag conf: 55*; CNG parental: -2; Gal4-VP16 ctr: -9; NR2F2 inh conf: 23

Results for CCN1/C(=C/c2ccc3cc(C)ccc3[n+]2CC)Sc2cc(C)c(C)cc21 ?
SRC1 inh: 32; NR2F2 inh: 78*; SRC3 inh: 56; NR5A2 inv ag: 68; GalR3 antag: 51*; SRC2 inh: 30; GalR3 antag conf: 58*; CNG parental: 9.7*; Gal4-VP16 ctr: 8; NR2F2 inh conf: 64*

What do the screens show for `CC1(C)C2CC=C(/C=N/NC(=S)Nc3cccnc3)C1C2` (stereo not drawn)?
SRC1 inh: 2; NR2F2 inh: -2; SRC3 inh: 18; NR5A2 inv ag: 1; GalR3 antag: -4; SRC2 inh: -9

Results for Cc1cc(=O)oc2cc(O)cc(O)c12 ?
SRC1 inh: 9; NR2F2 inh: -5; SRC3 inh: 1; NR5A2 inv ag: 13; GalR3 antag: -1; SRC2 inh: 11

How did CCN1/C(=C/c2ccc3cc(C)cc(C)c3[n+]2CC)Sc2cc(C)ccc21 do in these assays?
SRC1 inh: 24; NR2F2 inh: 66*; SRC3 inh: 44; NR5A2 inv ag: 67; GalR3 antag: 49*; SRC2 inh: -47; GalR3 antag conf: 58*; CNG parental: 9.7*; Gal4-VP16 ctr: 23*; NR2F2 inh conf: 69*

What do the screens show for `COc1cccc(CN(C)C(=O)CNC(=O)c2ccc(-c3ccccc3)cc2)c1OC`?
SRC1 inh: 6; NR2F2 inh: 58*; SRC3 inh: 3; NR5A2 inv ag: 26; GalR3 antag: 53*; SRC2 inh: 24; GalR3 antag conf: 116*; CNG parental: -1; Gal4-VP16 ctr: 3; NR2F2 inh conf: 47*

Results for Cc1cc(Br)c(OCc2ccc(C(=O)N/N=C/c3ccc[nH]3)cc2)c(Br)c1 ?
SRC1 inh: -10; NR2F2 inh: 68*; SRC3 inh: 76*; NR5A2 inv ag: 91*; GalR3 antag: 61*; SRC2 inh: -41; GalR3 antag conf: 12; CNG parental: 0; Gal4-VP16 ctr: 29*; NR2F2 inh conf: 78*

What do the screens show for `CC(C)=C[C@H]1C[C@H](C)[C@H]2CC[C@H](C)c3c(O[C@@H]4O[C@@H](C)[C@@H](O)[C@@H](O)[C@@H]4O)c(O)c(C)c1c32`?
SRC1 inh: 10; NR2F2 inh: 12; SRC3 inh: 16; NR5A2 inv ag: 18; GalR3 antag: -1; SRC2 inh: 17

How did O=C(NCCc1ccccc1Cl)[C@@H]1CCCN1C(=O)[C@H](Cc1cccnc1)NC(=O)N1CCOCC1 do in these assays?
NR2F2 inh: 7; GalR3 antag: -2; SRC2 inh: 4
